In PubChem BioAssay (NCI):
This is part of a sample that, as a whole, favours compounds with a hit. Of some 83,000 tested, about 20% had one in any assay.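 Cells were grown in 96-well plates and exposed to the test compound at a single concentration for 48 hours; results are reported as percent growth, with values below 10 considered active.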 Unmarked numbers belong to inactive results. Active and inactive are the calls of the source.

How the values were obtained:
Assay in all cases: NCI-60 one-dose screen, 48 h (100 = growth as untreated, 0 = no growth, -100 = all killed)
Details in all cases: 10 µM unless noted
DU-145 prostate = tested on: DU-145 prostate
K-562 leukemia = tested on: K-562 leukemia
MALME-3M melanoma = tested on: MALME-3M melanoma
MDA-MB-231 breast = tested on: MDA-MB-231 breast
RXF 393 renal = tested on: RXF 393 renal
SF-268 CNS = tested on: SF-268 CNS
SF-295 CNS = tested on: SF-295 CNS
SF-539 CNS = tested on: SF-539 CNS
UACC-257 melanoma = tested on: UACC-257 melanoma
M14 melanoma = tested on: M14 melanoma
HCT-15 colon = tested on: HCT-15 colon
HT29 colon = tested on: HT29 colon
SNB-75 CNS = tested on: SNB-75 CNS
SNB-19 CNS = tested on: SNB-19 CNS
U251 CNS = tested on: U251 CNS
PC-3 prostate = tested on: PC-3 prostate
SK-MEL-5 melanoma = tested on: SK-MEL-5 melanoma
UACC-62 melanoma = tested on: UACC-62 melanoma
LOX IMVI melanoma = tested on: LOX IMVI melanoma
SK-MEL-28 melanoma = tested on: SK-MEL-28 melanoma

Compound	growth (DU-145 prostate)	growth (K-562 leukemia)	growth (MALME-3M melanoma)	growth (MDA-MB-231 breast)	growth (RXF 393 renal)	growth (SF-268 CNS)	growth (SF-295 CNS)	growth (SF-539 CNS)	growth (UACC-257 melanoma)	growth (M14 melanoma)	growth (HCT-15 colon)	growth (HT29 colon)	growth (SNB-75 CNS)	growth (SNB-19 CNS)	growth (U251 CNS)	growth (PC-3 prostate)	growth (SK-MEL-5 melanoma)	growth (UACC-62 melanoma)	growth (LOX IMVI melanoma)	growth (SK-MEL-28 melanoma)
COc1ccc(-c2nc(SCCC(C)C)nc(N/N=C\c3ccccc3O)c2C#N)cc1	95.7%	91.6%	89.6%	85.1%	76.1%	78%	94.2%	90.9%	89.8%	98.3%	86.6%	103%	74.8%	72.4%	60.5%	92.3%	94.2%	90%	84.6%	99.1%
CNC(=O)CCN1CCN(CC/C=C2\c3ccccc3Sc3ccc(Cl)cc32)CC1	90.5%	32.4%	98%	102%	21.6%	77.5%	98.5%	97.3%	-30.9% (active)	81.3%	63.2%	58.2%	74.3%	98.6%	77.8%	8.82% (active)	79.6%	60.4%	72%	-51.5% (active)
COCN1CCC2N(COC)CCC3N(COC)CCC1N23 (stereo not given)	111%	111%	134%	94.1%	112%	104%	113%	101%	98.8%	98%	104%	105%	90.8%	93.6%	102%	102%	109%	94.3%	101%	106%
COc1cc(-c2nc(N3CCN(C)CC3)c3ccccc3n2)cc(OC)c1OC	82.4%	44.8%	63.8%	61.2%	51.4%	56.8%	28.6%	39.3%	58.2%	42%	56.9%	49.5%	15.7%	85.2%	60.2%	52.8%	47%	18.2%	44.3%	59.5%
CCc1ccccc1-n1c(-c2ccc(Cl)cc2)cc(-c2ccc(OC)cc2)c(C#N)c1=O	94.6%	101%	148%	92.7%	97.5%	93.4%	93.2%	102%	112%	93.4%	99.6%	103%	93%	105%	114%	84.1%	101%	89.1%	89.6%	109%
C=C1C(=O)O[C@H]2[C@H]1CC/C(COC(=O)C(=O)c1c[nH]c3ccc(OC)cc13)=C\CC[C@@]1(C)O[C@@H]21	-89.8% (active)	-7.42% (active)	-71.4% (active)	-64.8% (active)	-93.1% (active)	-53.2% (active)	33.1%	-97.4% (active)	-93.9% (active)	-79.1% (active)	-49.8% (active)	-69.7% (active)	-88.4% (active)	-17.6% (active)	-97.8% (active)	-70% (active)	-96.6% (active)	-76.6% (active)	-77.4% (active)	-75.3% (active)
O=Cc1c[nH]c2ccc(-c3csc4ccccc34)cc12	80%	8.16% (active)	44.4%	45.7%	45.3%	44.5%	-22.6% (active)	30.9%	39.3%	23.5%	29%	16.5%	39.9%	34.3%	25.2%	61.9%	61%	34%	39.5%	69.8%
O=C1c2cccc(NCCN=Cc3cc([N+](=O)[O-])ccc3O)c2C(=O)c2c(NCCN=Cc3cc([N+](=O)[O-])ccc3O)cccc21	67%	28.6%	85.1%	58.9%	74.5%	40%	73%	70.8%	104%	102%	82%	37.1%	65.9%	50.4%	44.5%	50%	92.1%	90.2%	58.6%	102%
N/C(=N/N=C/c1ccccc1)N/N=C\c1ccccc1	73.6%	21.8%	67.4%	76.3%	24.8%	76%	66.9%	58%	68.5%	26.8%	44.1%	27.7%	67.1%	74.6%	50.2%	64.3%	34.1%	70.5%	62.1%	71.9%
c1ccc2c(c1)nc(CN1CCOCC1)n1cc(N3CCCC3)nc21	106%	67.8%	96.9%	104%	95%	110%	112%	91.5%	99.1%	107%	97.3%	111%	89.7%	102%	102%	82.1%	98%	100%	102%	118%
Cc1cc(NCc2cc(Nc3ccnc4cc(Cl)ccc34)ccc2F)nc(N2CCN(c3ccccc3)CC2)n1	72.5%	-0.109% (active)	84.4%	17.2%	47.4%	65.3%	27.3%	61.9%	73.7%	43.4%	15.6%	13.6%	57.7%	76.5%	10.5%	42.7%	53.3%	70.6%	-84.6% (active)	69.7%
Cc1ccc(Cl)c(NS(=O)(=O)c2ccc(-c3cnc(C4CC4)o3)cc2)c1	21.6%	8.53% (active)	62.4%	32.5%	9.98% (active)	56.2%	16.1%	-8.06% (active)	67.8%	2.07% (active)	16.9%	3.93% (active)	-10.1% (active)	18.9%	24.1%	31.1%	26.4%	26.5%	33%	53.7%
C[C@H](NC(=O)[C@@H]1CSSC[C@@H](NC(=O)c2nc3ccccc3cc2O)C(=O)NCC(=O)N1C)c1ccccc1	32.2%	-30.9% (active)	49.9%	-39.5% (active)	-27.4% (active)	17.6%	77.6%	5.09% (active)	60.9%	0.586% (active)	42.1%	-28.2% (active)	80.3%	35.4%	-7.49% (active)	54.7%	0.825% (active)	16.7%	-74.5% (active)	33.9%
COc1ccc(/C=N/C2=C(C#N)C(c3ccc(OC)cc3)c3ccc4ccccc4c3O2)cc1 (stereo not given)	97.7%	23.4%	74.2%	53.5%	84.8%	77.2%	88.6%	79.5%	92.1%	69.7%	44.3%	123%	45.5%	80%	84.5%	70%	70.4%	57.8%	72.6%	79.7%
Cn1c(=O)c2c(nc(Cl)n2CCl)n(C)c1=O	113%	21.3%	75.6%	105%	53%	104%	112%	103%	84.5%	12.4%	13.6%	80.9%	94%	100%	96%	98.5%	88.1%	94.7%	-0.952% (active)	55%
O=C1CCC2=C3C4CCCCC4C(=O)C4CCCC(OC2C1)C34 (stereo not given)	0.534% (active)	5.63% (active)	-33% (active)	28%	-80.8% (active)	3.25% (active)	33.4%	4.64% (active)	28.8%	0.565% (active)	4.39% (active)	85.6%	43.1%	34.1%	4.33% (active)	46.7%	-77.9% (active)	50.3%	1.47% (active)	52%
CCCCOc1nc2ccccc2cc1C1CNC(=O)c2ccccc2N1 (stereo not given)	10.7%	12.8%	45.6%	47.5%	-14.3% (active)	43.6%	-5.68% (active)	-25.5% (active)	57.2%	-23.1% (active)	15.3%	0.868% (active)	3.14% (active)	33.4%	18.6%	24.7%	15.6%	32.6%	27.1%	45.8%
C(=N\Nc1ncc(-c2cc3cc4c(cc3o2)OCO4)s1)/c1ccco1	12.4%	21.7%	25%	42.4%	17.1%	39.2%	84.8%	7% (active)	80.1%	52.5%	18.4%	36.9%	51.2%	53.9%	37%	33.6%	87.4%	88.8%	-48.8% (active)	81%
Cc1c(C(=O)OC(=NC2CCCCC2)NC2CCCCC2)sc2c1c(=O)nc1c(C#N)n[nH]n12	110%	82.7%	113%	113%	99.2%	106%	109%	104%	102%	103%	114%	96.2%	89.9%	109%	107%	118%	110%	106%	94.8%	100%
COc1ccc(NC(=O)c2nc(-c3cc(OC)c(OC)c(OC)c3)n(-c3cccc4ccccc34)n2)cc1OC	70.4%	35.4%	52.8%	27%	66.1%	58.6%	52.6%	35%	57.5%	48%	14.5%	30%	24.4%	52.3%	52.4%	39.8%	32.4%	31%	25.2%	55.4%
COC(=O)c1c2c(c(C)[n+]([O-])c1C)C(=O)C(NCc1ccc(F)cc1)=CC2=O	42.5%	9.12% (active)	-95.7% (active)	1.94% (active)	56.9%	23%	69.1%	0.757% (active)	-36.8% (active)	2.89% (active)	14%	7.24% (active)	128%	3.72% (active)	-13.9% (active)	3.57% (active)	-47.9% (active)	-35.5% (active)	20.3%	72.4%
C=CCOC1=CC(=O)c2ccccc2C1=O	59.9%	26.8%	69%	77.3%	111%	82%	98.1%	116%	55.8%	79.5%	94.9%	80.5%	48%	104%	86.7%	85.9%	27.3%	57%	3.82% (active)	87%
Nc1nc(N)c2c(n1)NC(c1ccccc1)C1CCc3ccccc3C1=N2 (stereo not given)	49.1%	12.1%	15.3%	64.6%	84.7%	62.7%	17%	47.8%	19.7%	53.2%	39%	27.9%	54.7%	67.2%	37.1%	40.8%	-23.3% (active)	49.3%	44.5%	76.4%
CC1CC2Oc3ccc(Cl)cc3C(=O)N2O1 (stereo not given)	102%	107%	118%	102%	119%	103%	104%	102%	118%	107%	99.2%	105%	101%	112%	108%	97.1%	102%	108%	98.2%	118%
COc1cc2nc(Cl)nc(Nc3ccc(S(=O)(=O)Nc4nccs4)cc3)c2cc1OC	119%	115%	112%	109%	110%	109%	104%	85.9%	103%	100%	96.3%	117%	87.1%	102%	96.3%	91.6%	102%	96%	86.5%	115%
CC1(C)CC(=O)C2=C(C1)N(c1ccc(OC(F)(F)F)cc1)C(N)=C(C#N)C2c1ccc(Cl)cc1 (stereo not given)	91.3%	86.5%	85%	80.8%	66.7%	74.3%	81.6%	82.2%	84.1%	93.7%	97.1%	87.2%	52.6%	57.4%	56.2%	76.8%	93.8%	85.5%	86%	96.2%
C=C(C)[C@@H]1CC=C2c3sc(-c4ccc(C)cc4)nc3C[C@@H](C)[C@]2(C)C1	114%	97%	104%	107%	113%	99.7%	104%	102%	105%	100%	104%	98.8%	87.4%	101%	97.5%	95.5%	101%	93.2%	95.3%	103%
